From PubChem BioAssay (EPA / NIEHS)
Calls of active or inactive are those of the source. How the source made its calls: active means hit-call score of the fitted dose curve at least 0.9, where 1 is the maximum; inactive means score below 0.9.

What follows are molecules tested on NAD(P)H dehydrogenase [quinone] 1 (NQO1), NQO1 (gene 1728) (assay: LTEA_HepaRG_NQO1: Life Technologies and Expression Analysis (LTEA) Assay for NAD(P)H dehydrogenase [quinone] 1 (NQO1) using HepaRG (AID 2283526)). Details: mRNA level, 48 h; actives raise or lower the signal.
Outline: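 Transcript induction or suppression is quantified by qRT-PCR in human HepaRG liver cells dosed for 48 hours. Eight half-log concentrations topping at 100 uM are used, with 0.5% DMSO as vehicle and baseline.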

| Compound | outcome |
| --- | --- |
| CC1=CC(=O)CC(C)(C)C1 | inactive |
| CC(C)CCO | inactive |
| O=C(O)CCN(C1(C(=O)NO)CCCC1)S(=O)(=O)c1ccc(Oc2ccc(F)cc2)cc1 | inactive |
| COC(=O)c1ccccc1O | inactive |
| CC(=O)OCCC(C)C | inactive |
| Clc1nc(Cl)c(Cl)c(Cl)c1Cl | inactive |
| Cc1ccc(S(=O)(=O)O)cc1C | inactive |
| CCOCCOCCOCCO | inactive |
| COC(=O)c1c(Cl)c(Cl)c(C(=O)OC)c(Cl)c1Cl | inactive |
| CC1(C)C(=O)N(Br)C(=O)N1Br | inactive |
| COC(=O)CC(=O)OC | inactive |
| CC[C@H]1CC[C@H](NCc2cc3c(cc2OC)[C@H]2C[C@H]2C(=O)N3C)[C@H](c2ccccc2)N1 | inactive |
| CC(O)CN(CCN(CC(C)O)CC(C)O)CC(C)O (configuration not stated) | inactive |
| O=C1CCC(N2C(=O)c3ccccc3C2=O)C(=O)N1 (configuration not stated) | inactive |
| O=P(OC(CCl)CCl)(OC(CCl)CCl)OC(CCl)CCl | inactive |
| COc1cccc(-c2ccc(/C=C\CN3CCCCCC3)cc2Cl)c1 | inactive |
| O=C1CCCCCN1 | inactive |
| CCOCCO | inactive |
| CCN(C(=O)c1cc(C)cc(OC[C@H](C)Nc2ccncc2)c1)C(C)C | inactive |
| CCCCC(CC)COC(=O)c1ccc(C(=O)OCC(CC)CCCC)cc1 (configuration not stated) | inactive |
| CNS(=O)(=O)c1cc(C(=O)N2CCC(CCN3C4CCC3CC(n3c(C)nc5ccccc53)C4)(c3cccc(F)c3)CC2)c(Cl)cc1F (configuration not stated) | inactive |
| CCCCCCc1ccc(O)cc1O | inactive |
| COCCOCCOCCOC | inactive |
| CC[C@H](C)C(=O)O[C@H]1C[C@@H](C)C=C2C=C[C@H](C)[C@H](CC[C@@H]3C[C@@H](O)CC(=O)O3)[C@H]21 | inactive |
| C=CC(=C)CCC=C(C)C | inactive |
| C1=CCCC=CCCC=CCC1 | inactive |
| CC(C)=CCCC(C)=CC=O | inactive |
| Cn1cnc([N+](=O)[O-])c1Sc1ncnc2nc[nH]c12 | inactive |
| CC(C)CC(C)(O)C#CC(C)(O)CC(C)C (configuration not stated) | inactive |

Each molecule was assayed on Nuclear factor erythroid 2-related factor 2 (Homo sapiens) (UniProt Q16236) (assay: LTEA_HepaRG_NFE2L2: Life Technologies and Expression Analysis (LTEA) Assay for Nuclear factor erythroid 2-related factor 2 (NFE2L2) Transcription Factor using HepaRG (AID 2283527;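 on outcome: TaqMan qRT-PCR transcript level normalised to ACTB GAPDH and POLR2A housekeeping genes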)). Details: mRNA level, 48 h; actives raise or lower the signal.
Outline: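 Human liver HepaRG line treated in duplicate for 48 h with an eight-point series topping at 100 uM. Gene expression of NFE2L2 by qRT-PCR, bidirectionally fitted against the vehicle control.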

Chain of Nuclear factor erythroid 2-related factor 2 (Homo sapiens) (Q16236 whole entry, looked up): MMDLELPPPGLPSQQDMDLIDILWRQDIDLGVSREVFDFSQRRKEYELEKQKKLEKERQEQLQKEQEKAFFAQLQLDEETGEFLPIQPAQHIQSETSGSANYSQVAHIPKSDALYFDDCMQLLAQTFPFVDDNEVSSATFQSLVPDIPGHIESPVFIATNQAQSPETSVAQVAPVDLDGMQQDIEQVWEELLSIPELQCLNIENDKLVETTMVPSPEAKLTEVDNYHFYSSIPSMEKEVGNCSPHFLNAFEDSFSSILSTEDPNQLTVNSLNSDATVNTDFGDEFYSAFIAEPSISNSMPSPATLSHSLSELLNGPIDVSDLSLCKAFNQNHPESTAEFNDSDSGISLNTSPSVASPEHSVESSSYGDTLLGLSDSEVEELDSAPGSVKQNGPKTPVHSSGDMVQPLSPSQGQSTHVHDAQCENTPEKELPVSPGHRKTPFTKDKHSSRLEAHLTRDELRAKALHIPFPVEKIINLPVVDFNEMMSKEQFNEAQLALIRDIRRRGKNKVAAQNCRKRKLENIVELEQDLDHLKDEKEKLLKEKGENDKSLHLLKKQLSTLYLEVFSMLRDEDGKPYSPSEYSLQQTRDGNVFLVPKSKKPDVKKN

| Compound | outcome | AC50 |
| --- | --- | --- |
| CC1=CC(=O)CC(C)(C)C1 | inactive |  |
| CC(C)CCO | inactive |  |
| O=C(O)CCN(C1(C(=O)NO)CCCC1)S(=O)(=O)c1ccc(Oc2ccc(F)cc2)cc1 | inactive |  |
| COC(=O)c1ccccc1O | inactive |  |
| CC(=O)OCCC(C)C | inactive |  |
| Clc1nc(Cl)c(Cl)c(Cl)c1Cl | inactive |  |
| Cc1ccc(S(=O)(=O)O)cc1C | inactive |  |
| CCOCCOCCOCCO | inactive |  |
| COC(=O)c1c(Cl)c(Cl)c(C(=O)OC)c(Cl)c1Cl | inactive |  |
| CC1(C)C(=O)N(Br)C(=O)N1Br | inactive |  |
| COC(=O)CC(=O)OC | inactive |  |
| CC[C@H]1CC[C@H](NCc2cc3c(cc2OC)[C@H]2C[C@H]2C(=O)N3C)[C@H](c2ccccc2)N1 | inactive |  |
| CC(O)CN(CCN(CC(C)O)CC(C)O)CC(C)O (configuration not stated) |  | 12.6 µM (active) |
| O=C1CCC(N2C(=O)c3ccccc3C2=O)C(=O)N1 (configuration not stated) | inactive |  |
| O=P(OC(CCl)CCl)(OC(CCl)CCl)OC(CCl)CCl |  | 83 µM (active) |
| COc1cccc(-c2ccc(/C=C\CN3CCCCCC3)cc2Cl)c1 |  | 65.7 µM (active) |
| O=C1CCCCCN1 | inactive |  |
| CCOCCO | inactive |  |
| CCN(C(=O)c1cc(C)cc(OC[C@H](C)Nc2ccncc2)c1)C(C)C | inactive |  |
| CCCCC(CC)COC(=O)c1ccc(C(=O)OCC(CC)CCCC)cc1 (configuration not stated) | inactive |  |
| CNS(=O)(=O)c1cc(C(=O)N2CCC(CCN3C4CCC3CC(n3c(C)nc5ccccc53)C4)(c3cccc(F)c3)CC2)c(Cl)cc1F (configuration not stated) | inactive |  |
| CCCCCCc1ccc(O)cc1O | inactive |  |
| COCCOCCOCCOC | inactive |  |
| CC[C@H](C)C(=O)O[C@H]1C[C@@H](C)C=C2C=C[C@H](C)[C@H](CC[C@@H]3C[C@@H](O)CC(=O)O3)[C@H]21 | inactive |  |
| C=CC(=C)CCC=C(C)C | inactive |  |
| C1=CCCC=CCCC=CCC1 | inactive |  |
| CC(C)=CCCC(C)=CC=O | inactive |  |
| Cn1cnc([N+](=O)[O-])c1Sc1ncnc2nc[nH]c12 | inactive |  |
| CC(C)CC(C)(O)C#CC(C)(O)CC(C)C (configuration not stated) | inactive |  |

What follows are molecules tested on succinate dehydrogenase complex iron sulfur subunit B (SDHB), SDHB (gene 6390) (assay: LTEA_HepaRG_SDHB: Life Technologies and Expression Analysis (LTEA) Assay for succinate dehydrogenase complex iron sulfur subunit B (SDHB) using HepaRG (AID 2283528)). Details: mRNA level, 48 h; actives raise or lower the signal.
Outline: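 A human HepaRG culture in serum-free induction medium received test chemicals for 48 h over an eight-point range capped at 100 uM. SDHB expression change was quantified by qRT-PCR.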

| Compound | outcome | AC50 |
| --- | --- | --- |
| CC1=CC(=O)CC(C)(C)C1 | inactive |  |
| CC(C)CCO | inactive |  |
| O=C(O)CCN(C1(C(=O)NO)CCCC1)S(=O)(=O)c1ccc(Oc2ccc(F)cc2)cc1 | inactive |  |
| COC(=O)c1ccccc1O | inactive |  |
| CC(=O)OCCC(C)C | inactive |  |
| Clc1nc(Cl)c(Cl)c(Cl)c1Cl | inactive |  |
| Cc1ccc(S(=O)(=O)O)cc1C | inactive |  |
| CCOCCOCCOCCO | inactive |  |
| COC(=O)c1c(Cl)c(Cl)c(C(=O)OC)c(Cl)c1Cl | inactive |  |
| CC1(C)C(=O)N(Br)C(=O)N1Br | inactive |  |
| COC(=O)CC(=O)OC | inactive |  |
| CC[C@H]1CC[C@H](NCc2cc3c(cc2OC)[C@H]2C[C@H]2C(=O)N3C)[C@H](c2ccccc2)N1 | inactive |  |
| CC(O)CN(CCN(CC(C)O)CC(C)O)CC(C)O (configuration not stated) | inactive |  |
| O=C1CCC(N2C(=O)c3ccccc3C2=O)C(=O)N1 (configuration not stated) | inactive |  |
| O=P(OC(CCl)CCl)(OC(CCl)CCl)OC(CCl)CCl |  | 85 µM (active) |
| COc1cccc(-c2ccc(/C=C\CN3CCCCCC3)cc2Cl)c1 | inactive |  |
| O=C1CCCCCN1 | inactive |  |
| CCOCCO | inactive |  |
| CCN(C(=O)c1cc(C)cc(OC[C@H](C)Nc2ccncc2)c1)C(C)C | inactive |  |
| CCCCC(CC)COC(=O)c1ccc(C(=O)OCC(CC)CCCC)cc1 (configuration not stated) | inactive |  |
| CNS(=O)(=O)c1cc(C(=O)N2CCC(CCN3C4CCC3CC(n3c(C)nc5ccccc53)C4)(c3cccc(F)c3)CC2)c(Cl)cc1F (configuration not stated) |  | 17.3 µM (active) |
| CCCCCCc1ccc(O)cc1O | inactive |  |
| COCCOCCOCCOC | inactive |  |
| CC[C@H](C)C(=O)O[C@H]1C[C@@H](C)C=C2C=C[C@H](C)[C@H](CC[C@@H]3C[C@@H](O)CC(=O)O3)[C@H]21 | inactive |  |
| C=CC(=C)CCC=C(C)C | inactive |  |
| C1=CCCC=CCCC=CCC1 | inactive |  |
| CC(C)=CCCC(C)=CC=O | inactive |  |
| Cn1cnc([N+](=O)[O-])c1Sc1ncnc2nc[nH]c12 | inactive |  |
| CC(C)CC(C)(O)C#CC(C)(O)CC(C)C (configuration not stated) | inactive |  |
